Bioassay records deposited in PubChem BioAssay by National Center for Advancing Translational Sciences (NCATS).
HTT promoter inh: Primary qHTS for Identification of Small Molecule Inhibitors of Huntingtin Promoter Activity | HEK293 HTT promoter firefly luciferase reporter, 24 h | Potency, µM (titrated, usually from 57.5 µM), without a hit: top-dose activity change, negative = inhibition, most hits filed as inhibitors | actives 0.93% (n = 48,000) | AID 1508623, 2021; note: potency is the fitted concentration of half-maximal effect; nearly all actives have a fitted effect of over 50% in size
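HEK293 luciferase promoter-reporter cells (2,500/well) plated 24 h, then compounds added at up to 57.5 uM final for 24 h at 37 °C. Firefly luminescence by Dual-Glo, normalized to vehicle (0%) and zero RLU (-100%).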
B2AR arrestin ag: qHTS assay of beta-arrestin-biased ligands of beta2-adrenergic receptor: NCGC Sytravon Library Screen. HTLA Tango cells, beta-arrestin recruitment, luciferase luminescence, 18 h. 44,000 tested, under 10 active. Beta-2 adrenergic receptor (Homo sapiens), P07550. Potency, µM (top dose mostly 46.1 µM), hits mostly activators;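 note: potency is the fitted concentration of half-maximal effect; 0% = DMSO and full agonism = EC100 isoproterenol or metaproterenol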
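Tango cell line, 1% FBS DMEM; cpd titration up to 46 microM; 18 hr, 37 degrees C, 5% CO2. Luciferin/ATP substrate mix added, 15 min RT, luminescence. %Activity, CRC fitting, curve-class categorization.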
PTAP-TSG101 blk: qHTS Validation Assay for Inhibitors of HIV-1 Budding by Blocking the Interaction of PTAP/TSG101: Sytravon Library Screen. Fluorescence polarization, FITC-PTAP peptide/Tsg101, 20 min. Potency, µM (titrated, usually from 115 µM), actives largely listed as inhibitors. 44,000 tested, under 10 active. AID 1347069, 2019; note: potency is the fitted concentration of half-maximal effect; 0% is about no effect
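Fluorescence polarization: Tsg101 binding domain (10 uM final) in 10 mM HEPES pH 7.5, 0.15 M NaCl, 0.01% Tween 20, 3 mM EDTA, 0.1 mM TCEP; compounds pinned; FITC-PTAP peptide 50 nM final; 20 min, r.t.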
HTT-AS act: Primary qHTS for Identification of Small Molecule Activators of Huntingtin-Antisense Promoter Activity. HEK293 HTT-AS promoter firefly luciferase reporter, 24 h; response scale: percent change from vehicle, -100% = no light. Potency, µM (highest dose often 57.5 µM), inactives show at the top dose activity change, positive = activation, most hits filed as activators. actives 0.24% (n = 48,000). AID 1508624, 2021; note: potency is the fitted concentration of half-maximal effect; nearly all actives have a fitted effect of over 55% in size
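HEK293 cells carrying firefly luciferase reporters were seeded at 2,500 per well in Opti-MEM and cultured for 24 h. They were then treated with compounds at up to 57.5 uM final for 24 h at 37 degrees C before Dual-Glo luminescence readout.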
GALK inhibitor: qHTS Assay for Inhibitors of Human Galactokinase (GALK): NCGC Sytravon Library Screen; 44,000 tested, under 10 active; recombinant GALK, Kinase-Glo ATP luminescence, 1 h; P51570; Potency, µM (series often up to 57.5 µM), for the others: at the top dose activity, negative = inhibition, most hits filed as inhibitors;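 note: plate controls were full GALK reaction for no effect and reaction lacking GALK for full effect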
Target sequence (P51570 whole entry, looked up): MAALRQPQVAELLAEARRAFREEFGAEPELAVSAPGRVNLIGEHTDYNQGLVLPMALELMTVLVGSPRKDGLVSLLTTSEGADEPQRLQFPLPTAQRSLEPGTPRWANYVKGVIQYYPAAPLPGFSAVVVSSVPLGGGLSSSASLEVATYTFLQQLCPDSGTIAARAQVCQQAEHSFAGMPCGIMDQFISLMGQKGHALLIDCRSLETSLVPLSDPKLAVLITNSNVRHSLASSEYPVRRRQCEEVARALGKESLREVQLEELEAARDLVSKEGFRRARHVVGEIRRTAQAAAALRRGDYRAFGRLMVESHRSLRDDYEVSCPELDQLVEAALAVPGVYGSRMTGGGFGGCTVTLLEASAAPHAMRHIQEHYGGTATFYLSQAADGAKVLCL
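5 nM GALK with 35 µM ATP and 100 µM galactose in HEPES pH 8.0, MgCl2, NaCl, DTT, BSA; 1 h RT reaction, remaining ATP detected by Kinase-Glo Plus luminescence after 10 min; qHTS concentration series.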
NTMT1 inhibitor: Primary qHTS for Inhibitors of N-terminal methyltransferase 1 (NTMT1): MTaseGlo Assay. N-terminal Xaa-Pro-Lys N-methyltransferase 1 (Homo sapiens), Q9BV86. actives 2.5% (n = 59,000). NTMT1 MTase-Glo SAH luminescence, purified enzyme. AID 1645870, 2021. Potency, µM (top dose mostly 114 µM), without a hit: at the top dose activity change, negative = inhibition, actives largely listed as inhibitors;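 note: potency is the fitted concentration of half-maximal effect; plate controls were DMSO vehicle for no effect and no enzyme for full effect; nearly all actives have a fitted effect of over 65% in size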
Target sequence (Q9BV86 whole entry, looked up): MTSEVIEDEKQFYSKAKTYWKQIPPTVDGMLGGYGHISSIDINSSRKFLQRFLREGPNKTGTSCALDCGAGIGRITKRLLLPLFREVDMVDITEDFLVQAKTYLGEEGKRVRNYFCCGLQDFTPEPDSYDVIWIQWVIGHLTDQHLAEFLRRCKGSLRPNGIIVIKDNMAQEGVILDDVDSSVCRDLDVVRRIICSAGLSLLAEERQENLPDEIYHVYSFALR
Active calls of the source: *; i = inactive; ? = inconclusive; / = no result given; ! = a repeat was not active; [ ] = dose if it differs, or a comment. Shown is part of a subset that was picked to be rich in hits. Calls come from the whole dose curve; as a rule, active = well fitted curve in the direction sought with a large enough effect; inconclusive = small, poorly fitted or top-dose-only effect, or another doubt; inactive = no such curve, though single readings can be large; an effect the other way counts as inactive or inconclusive.

SMILES	HTT promoter inh	B2AR arrestin ag	PTAP-TSG101 blk	HTT-AS act	GALK inhibitor	NTMT1 inhibitor
O=C(Nc1ccc2oc(-c3cccnc3)nc2c1)c1ccc(-c2cccc(Cl)c2)o1	?	i	i	-33%	-2%	25µM*
O=C(Nc1cc(-c2nc3ccccc3o2)ccc1Cl)c1cccc2c(Cl)cccc12	8%	i	i	?	-15%	?
CCc1oc2ccccc2c1C(=O)c1cc(I)c(O)c(I)c1	-12%	/	/	-25%	/	20µM*
N=C1S/C(=C\c2ccc(-c3ccc4c(c3)C(=O)NC4=O)o2)C(=O)N1c1ccc(Br)cc1	/	/	/	/	/	-13%[57.5 µM]
CSc1ccc(CCNC(=O)CCc2c(C)nc3cc(-c4ccccc4)nn3c2C)cc1	2µM*	i	i	-68%	1%	0%
O=S(=O)(c1cccc2ccccc12)N1CCN(c2ccc(Cl)c(Cl)c2)CC1	-3%	i	i	-6%	8%	5%
Cc1c(C(=O)Nc2ccc(N3CC(C)OC(C)C3)nc2)cccc1-c1ccc(OC(F)(F)F)cc1 (stereo not given)	/	/	/	/	/	5%[57.5 µM]
COc1cc(-n2cnc3cc(-c4ccc(Cl)cc4)sc3c2=O)ccc1OCCN1CCCC1	/	/	/	/	/	-7%[57.5 µM]
CN(C)c1cc(NC(=O)CNC(C)(C)C)c(O)c2c1C[C@@H]1C[C@H]3[C@H](N(C)C)C(=O)C(C(N)=O)=C(O)[C@@]3(O)C(=O)C1=C2O	-4%	/	/	-11%	/	40µM*
Cc1nc2c(c(C)nn2-c2ccccc2)c(C)c1CCC(=O)NCCc1ccccc1	-1%	i	i	-7%	-3%	8%
Cc1ccc(OCCn2c(CCNC(=O)N3CCCCC3)nc3ccccc32)cc1	/	/	/	/	/	8%
CONC(=O)c1ccccc1Nc1cc(Nc2cc(C)nn2C(C)C)ncc1Cl	/	/	/	/	/	-8%
CN(C)C(=S)SC(=S)N(C)C	?	/	/	-60%	/	25µM*
COc1cccc(Nc2nc(C#N)nc(NC3CCCC3)n2)c1	/	/	/	/	/	-12%[57.5 µM]
COc1ccc2sc(N(Cc3cccnc3)C(=O)c3ccc4c(c3)OCCO4)nc2c1	11µM*	i	i	-20%	0%	-3%
COc1ccc(NC(=O)CC2Nc3cccc4cccc(c34)NC2=O)cc1 (stereo not given)	-19%	i	i	-23%	0%	79µM*
CCCCNC(=O)c1nn(C)c2c1CSc1ccccc1-2	8%	i	i	19%	0%	79µM*
CCn1nnc2c(N3CCOCC3)nc(-c3ccc(NC(=O)Nc4ccc(C(=O)N5CCN(C)CC5)cc4)cc3)nc21	?	/	/	-23%	/	-18%
CNCc1ccc(C)c(NC(=O)c2ccc(Nc3nc(-c4ccccc4)c4ccccc4n3)cc2)c1	/	/	/	/	/	35µM*
Cc1sc2c(c1C)c(=O)n(Cc1ccccc1)c(=O)n2Cc1ccc(F)cc1	-3%	i	i	5%	2%	-4%
CC(O)(C#Cc1ccc2c(c1)N(c1nc(N)ncc1Cl)CC2)c1nccs1 (stereo not given)	?	/	/	-23%	/	35µM*
CC(C)(C)C1CCc2c(sc(NC(=O)CCC(=O)O)c2C(=O)Nc2ccccc2C(F)(F)F)C1 (stereo not given)	?	i	i	-55%	-1%	45µM*
Cc1ccccc1Nc1nn2c(=O)c3ccc(C(=O)NCc4cccs4)cc3nc2s1	-32%	i	i	-21%	-2%	-1%
O=C(c1ccccc1F)N1c2nc(-c3ccco3)nn2C2(CCCCC2)[C@@H]2CCCC[C@@H]21	-34%	i	i	-38%	-5%	50µM*
COc1ccc(C2=C(C)C(=O)N(Cc3ccc(C(=O)Nc4ccc(F)cc4C)cc3)S2(=O)=O)cc1	10µM*	i	i	-49%	1%	7%
SMILES	HTT promoter inh	B2AR arrestin ag	PTAP-TSG101 blk	HTT-AS act	GALK inhibitor	NTMT1 inhibitor
COc1ccc(S(=O)(=O)N[C@@H](CNc2nc(C)nc(N3CCC(c4ccc5c(n4)NCCC5)CC3)c2C)C(=O)O)cc1	/	/	/	/	/	9%
CCOc1ccc(-c2nc(CSCC(=O)NCCc3ccccc3)c(C)o2)cc1	7.1µM*	?	i	-50%	-2%	-15%
Cc1ccc(-c2nc3ccccn3c2Nc2ccc3c(c2)OCO3)cc1	-8%	i	i	-2%	2%	?
CCCCOc1ccc(C(=O)Nc2ccc3c(c2)N(C(C)=O)CCC3)cc1	4.5µM*	i	i	-88%	-3%	-15%
CN(C)CCNC(=O)NC[C@H]1CC[C@@H]2[C@H](O1)c1cc(C(F)(F)F)ccc1N[C@H]2c1ccccc1	/	/	/	/	/	-14%
CC(C)OCc1cc(CN2CCN(c3ccccc3)CC2)c(O)c2ncccc12	13µM*	?	i	-43%	-2%	6%
CCOC(=O)N[C@@H]1CC[C@@H]2[C@@H](C1)C[C@H]1C(=O)O[C@H](C)[C@H]1[C@H]2/C=C/c1ccc(-c2cccc(F)c2)cn1	/	/	/	/	/	26%
CC(C)=CCC[C@](C)(O[C@@H]1O[C@H](CO[C@@H]2OC[C@@H](O)[C@H](O)[C@H]2O)[C@@H](O)[C@H](O)[C@H]1O)[C@H]1CC[C@]2(C)[C@@H]1[C@H](O)C[C@@H]1[C@@]3(C)CC[C@H](O[C@@H]4O[C@H](CO)[C@@H](O)[C@H](O)[C@H]4O[C@@H]4O[C@H](CO)[C@@H](O)[C@H](O)[C@H]4O)C(C)(C)[C@@H]3CC[C@]12C	/	/	/	/	/	35%[29.8 µM]
CCOc1ccc(/C=C/C(=O)Nc2sc3c(c2C(=O)OC)C(C(=O)OC)CC3)cc1 (stereo not given)	-13%	i	i	-10%	-1%	10µM*
O=c1cc(-c2ccc(O)c(O)c2)oc2cc(O)cc(O)c12	48%	/	/	?	/	32µM*!
Cc1ccc(-c2nn3c(C)nnc3s2)cc1NCc1ccc(-c2cccc(Cl)c2)o1	/	/	/	/	/	9%
CC(C)c1ccc(C2Sc3ccccc3NC3=C2C(=O)c2ccccc23)cc1 (stereo not given)	13µM*	i	i	-80%	0%	1%
O=C(O)c1ccccc1C(=O)Nc1ccc(-c2ccccc2)cc1	?	/	/	-61%	/	8.6µM*!
